Where “and” joins values, the source holds several entries; their conditions need not be identical. Identical values can stand only once. About 800 (1.6%) of roughly 50,000 compounds showed an effect of 50% or more. For the sample, strong results were picked, then their nearest neighbours and some compounds at random.

The assay deals with Bcl-2-like protein 10 (Homo sapiens) (UniProt Q9HD36). Kind of assay: Phenotype converters, Bcl-B/TR3 peptide binding displacement, primary biochemical FP (AID 1240).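 Also: 0% = Bcl-B with tracer peptide and DMSO and 100% = tracer peptide lacking Bcl-B.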 The conditions noted are these: GST-Bcl-B / FITC-TR3 peptide fluorescence polarization; stronger effect = higher value; compound at 3.75 mg/L. (In general: Fluorescence polarisation rises when a labelled molecule tumbles more slowly, as on binding a larger partner.)
Sequence of Bcl-2-like protein 10 (Homo sapiens) (Q9HD36 whole entry, looked up): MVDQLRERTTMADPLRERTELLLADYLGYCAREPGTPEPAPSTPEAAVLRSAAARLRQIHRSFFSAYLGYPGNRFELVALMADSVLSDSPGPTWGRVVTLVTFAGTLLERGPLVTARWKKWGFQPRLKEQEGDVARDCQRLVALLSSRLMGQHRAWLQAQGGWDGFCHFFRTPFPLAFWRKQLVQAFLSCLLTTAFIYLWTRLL
For the compound `Cc1ccccc1-n1c(=S)[nH]c2ccccc2c1=O`, the displacement is -11% and -8.7%.
With `Cc1cc(C=C2C(=O)NC(=S)NC2=O)c(C)n1C` the figure was 6.6%; with `Cc1ccc(-c2nc3ccccc3c(=O)n2-c2nccs2)cc1`, -0.6%.
Turning to `Cc1cc(C)cc(N2C(=O)NC(=O)/C(=C\c3cc(C)n(C)c3C)C2=O)c1`, the displacement came out at 90.5%.
For `O=c1[nH]c(=O)n(-c2ccccc2)c(O)c1N=Nc1ccc(Br)cc1` the value was 120%.
For `O=C(Cc1ccccc1)N1CCN(Cc2cccnc2)CC1` the value was 9.9%; for `C=CCOc1ccc(/C=C2\C(=O)NC(=O)N(CC=C)C2=O)cc1OC`, 10.9%; for `Cc1cc([N+](=O)[O-])ccc1-c1ccc(/C=C2/C(=O)NC(=O)N(C)C2=O)o1`, 11.4%.
With `Cc1ccc(N2C(=O)NC(=O)/C(=C\c3cn(CC(=O)O)c4ccccc34)C2=O)cc1` the figure was 183%; with `O=[N+]([O-])/C=C/c1ccccc1OCc1ccc(Cl)cc1Cl`, 4.5%.
As for `COc1ccc(C=C2C(=O)NC(=O)NC2=O)cc1OCc1ccc(Cl)cc1Cl`, the displacement came to 150%.
With `O=C(CF)NC(Nc1ccc(Br)cc1)C(Cl)(Cl)Cl` (centres undefined) the figure was 8.3%; with `CN1C(=O)NC(=O)/C(=C\c2ccc([N+](=O)[O-])o2)C1=O`, 17.3%; with `O=c1[nH]c2ccccc2c(=O)n1-c1ccccc1`, -12.7%.
With `CN1C(=O)NC(=O)/C(=C/c2ccc(I)o2)C1=O` the figure was 9.2%; with `O=C(CNS(=O)(=O)c1ccccc1)Nc1ccc(Br)cc1C(=O)c1ccccc1`, 12%; with `CCOc1ccc(N2C(=O)NC(=O)/C(=C\c3ccc(C)o3)C2=O)cc1`, 11.6%.
For `O=Cc1cn(Cc2ccc(Br)cc2)c2ccccc12` the value was 0.2%; for `COc1ccc(Br)cc1CN1CCN(C(=O)COc2ccccc2)CC1`, 2.5%.
For the compound `O=[N+]([O-])N=C1NC(OCc2ccccc2)C(OCc2ccccc2)N1` (centres undefined), the displacement was 1.4%.
With `O=C1C(=Cc2ccc(-c3ccccc3[N+](=O)[O-])o2)C(=O)N(c2ccccc2)C(=S)N1c1ccccc1` the figure was 16.4%; with `Cc1cc(C=C2C(=O)NC(=O)NC2=O)c(C)n1C1CCCCC1`, 124%.
For `Cc1cc(/C=C2\C(=O)NC(=S)N(c3ccccc3F)C2=O)c(C)n1C` the value was 14.1%; for `CSc1nc2ccccc2c(=O)n1-c1cccc(C)c1`, -6.2%; for `Cc1ccc(N2C(=O)NC(=O)/C(=C\c3ccc(-c4ccc(Cl)c(C(=O)O)c4)o3)C2=O)cc1`, 6.3%.
With `Clc1ccccc1CNCCc1c[nH]c2ccccc12` the figure was 2%; with `Cc1cc(/C=C2\C(=O)NC(=O)N(C)C2=O)c(C)n1-c1ccc2c(c1)OCO2`, 107%; with `COc1ccc(-n2c(/C=C/c3ccco3)nc3ccccc3c2=O)cc1`, -27.1%.
As for `CCn1cc(C=C2C(=O)NC(=S)NC2=O)c2ccccc21`, the displacement turned out to be 136%.
For the compound `CN1C(=O)NC(=O)/C(=C/c2ccc(-c3cccc([N+](=O)[O-])c3)o2)C1=O`, the displacement amounted to -20.5%.
For `O=C(Cn1c[n+]([N-][N+](=O)[O-])cn1)N1CCN(C(=O)Cn2c[n+]([N-][N+](=O)[O-])cn2)CC1` the value was 15%; for `O/N=C1/C(=C/c2ccccc2)N2CCC1CC2`, 10.6%; for `COc1ccc(CN2CCN(Cc3cc(Br)ccc3O)CC2)cc1`, 13.1%.
Take `Cn1cc(/C=C2\C(=O)NC(=O)N(Cc3ccccc3)C2=O)c2ccccc21`: the displacement came to 99.3%.
Take `Cc1cc(/C=C2\C(=O)NC(=O)N(c3cccc(Br)c3)C2=O)c(C)n1C`: the displacement is 126%.
For `COc1cccc(CN2CCNCC2)c1OC` the value was 15.6%; for `Nc1ccc(Br)cc1C(=O)c1ccc(Cl)cc1Cl`, 10%.
Turning to `Cc1cc(C=C2C(=O)NC(=O)NC2=O)c(C)n1-c1ccc(N(C)C)cc1`, the displacement amounted to 0.1%.
With `CC(C)c1ccc(N2C(=O)CC(=O)NC2=O)cc1` the figure was -5.9%; with `C=CCn1cc(C=C2C(=O)NC(=O)NC2=O)c2ccccc21`, 16.3%.
For `CCOc1ccc(N2C(=O)/C(=C/c3cc(Cl)ccc3O)C(=O)NC2=S)cc1` the value was 0.4%.
Consider `Cc1nc2ccccc2c(=O)n1-c1ccc([N+](=O)[O-])cc1`, for which the displacement was 11.9%.
With `COc1ccc(CN2CCN(C(=O)Cc3ccccc3)CC2)cc1Br` the figure was -10%; with `CN1C(=O)NC(=O)/C(=C/c2ccc(-c3ccc([N+](=O)[O-])cc3)o2)C1=O`, 3.6%; with `O=[N+]([O-])c1ccc(CNCCc2cccc(F)c2)cc1`, 2.2%.
For `COC(=O)C1C2C(=O)N(c3ccc([N+](=O)[O-])cc3)C(=O)C12c1ccc(C)cc1` (centres undefined) the value was -32.2%; for `O=C1NC(=S)NC(=O)C1=Cc1ccc(-c2ccc([N+](=O)[O-])cc2Br)o1`, 29%.
For the compound `CCc1ccccc1N1C(=O)NC(=O)/C(=C\c2cc(C)n(C)c2C)C1=O`, the displacement came to 87.7%.
For `O=C1NC(=S)N(c2ccc(Br)cc2)C(=O)/C1=C/c1ccc(-c2ccccc2C(=O)O)o1` the value was 19.2%.

These data come from PubChem BioAssay AID1240 (Sanford-Burnham Center for Chemical Genomics, 2008).
